Source: PubChem
VP16 counter – counter-screen for ROR gamma inhibitors: Gal4-VP16 reporter; actives 3.5% (n = 310,000); Potency, µM (highest dose often 53.6 µM), for the others: top-dose activity, negative = inhibition, hits mostly inhibitors; Drosophila S2 Gal4-VP16 UAS-luciferase, luminescence, 20 h;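 further: Gal4-VP16 expression switched on by copper sulfate through the metallothionein promoter; on the % scale 0 is the no-effect control and ±100 the full control effect; nearly all actives have a fitted effect of over 50% in size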
RORg inh – ROR gamma (mouse) transcription inhibition. P51450. actives 5.4% (n = 310,000). Potency, µM (doses to about 53.6 µM), inactives show at the highest dose activity change, negative = inhibition, usual class: inhibitors. AID 2551. Drosophila S2 Gal4-RORgamma UAS-luciferase reporter, 20 h; further: on the % scale 0 is the no-effect control and ±100 the full control effect; nearly all actives have a fitted effect of over 60% in size
Target sequence (P51450 whole entry, looked up, the tested form may be a part): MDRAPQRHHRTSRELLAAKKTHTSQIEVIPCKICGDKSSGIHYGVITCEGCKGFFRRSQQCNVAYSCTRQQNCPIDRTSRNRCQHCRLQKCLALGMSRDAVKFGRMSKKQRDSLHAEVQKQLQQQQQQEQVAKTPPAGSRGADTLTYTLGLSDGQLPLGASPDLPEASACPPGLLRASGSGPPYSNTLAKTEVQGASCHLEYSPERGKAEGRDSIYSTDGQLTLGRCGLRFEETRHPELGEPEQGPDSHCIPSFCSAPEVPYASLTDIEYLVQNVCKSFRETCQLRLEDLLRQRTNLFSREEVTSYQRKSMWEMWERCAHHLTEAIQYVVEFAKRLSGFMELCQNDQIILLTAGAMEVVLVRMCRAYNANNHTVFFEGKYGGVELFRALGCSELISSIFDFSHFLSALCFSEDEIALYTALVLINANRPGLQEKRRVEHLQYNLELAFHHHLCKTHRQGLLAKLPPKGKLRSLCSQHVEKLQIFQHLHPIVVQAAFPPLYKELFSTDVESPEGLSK
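In this cell-based reporter format, copper sulfate (700 uM final) drives Gal4–ROR gamma fusion expression from a metallothionein promoter in Drosophila Schneider cells; compounds preincubated 1 hr, reporter read after 20 hr at ambient temperature.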
MCF10A rereplic – DNA re-replication induction in MCF 10a cells; actives 2.9% (n = 350,000); MCF 10A DNA re-replication, Hoechst nuclear intensity, 48 h; AID 624296; Potency, µM (top dose mostly 46.1 µM), for the others: top-dose activity, positive = re-replication, hits mostly activators; further: % of control where 0% means no effect; nearly all actives have a fitted effect of over 50% in size
SW480 rerep – DNA re-replication induction in SW480 cells | SW480 DNA re-replication, Hoechst DNA content imaging, 48 h | Potency, µM (series often up to 46.1 µM), without a hit: at the top dose re-replication activation, usual class: activators | actives 1.8% (n = 340,000); further: % of control where 0% means no effect; nearly all actives have a fitted effect of over 55% in size
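First, 250 cells per well were seeded. Next, compound or vehicle (23 nL) was pinned in, plates sat 48 hr at 37 C. Finally Hoechst was added for 40 min before fluorescence scanning.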
KB-V1 cytotox – KB-V1 MDR subline cytotoxicity; actives 3.4% (n = 400,000); Potency, µM (highest dose often 46.1 µM), hits mostly cytotoxic; KB-V1 MDR cells viability, CellTiter-Glo, 72 h; AID 1347076; further: on the % scale 0 is the no-effect control and ±100 the full control effect; nearly all actives have a fitted effect of over 60% in size
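Cytotoxicity toward P-gp-expressing KB-V1 cells was determined as loss of CellTiter-Glo luminescence after 72 h at 37 degrees C. Compounds were tested in quantitative HTS format across a concentration range, with curves fitted to normalized data.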
KB-3-1 cytotox – KB-3-1 parental cell cytotoxicity; KB-3-1 viability, CellTiter-Glo ATP luminescence, 72 h; Potency, µM (titrated, usually from 46.1 µM), actives largely listed as cytotoxic; actives 1.4% (n = 400,000); AID 1347075; further: on the % scale 0 is the no-effect control and ±100 the full control effect; nearly all actives have a fitted effect of over 60% in size
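Using CellTiter-Glo luminescence, growth of non-resistant KB-3-1 adenocarcinoma cells is assessed 72 h after pin-tool compound addition at 37 °C. Normalized responses across the concentration series yield fitted curves.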
Active calls of the source: *; i = inactive; u = inconclusive; x = not tested or not shown; [ ] = remark or other dose. This is a sample that favours compounds with a hit; in the whole collection about 10% have one here. The call rests on the fitted dose curve; in most records, active means well fitted curve in the direction sought with a large enough effect; inconclusive means small, poorly fitted or top-dose-only effect, or another doubt; inactive means no such curve, though single readings can be large; an effect the other way counts as inactive or inconclusive. Potency means the concentration at half of the fitted maximal effect.

SMILES | VP16 counter | RORg inh | MCF10A rereplic | SW480 rerep | KB-V1 cytotox | KB-3-1 cytotox
O=c1c2sc3ccccc3c2n(Cc2ccccc2)c(=O)n1CCc1ccccc1 | x | x | x | x | i | i
COc1ccc(C(C(=O)NC2CCCCC2)N(C(=O)CCl)c2ccc(OC)cc2)cc1 (centres undefined) | u | u | 18µM* | u | 3.7µM* | 5.8µM*
COc1ccc(CN(C(=O)c2cccs2)C(C(=O)NC2CCCCC2)c2ccc3ncccc3c2)cc1 (centres undefined) | 3% | 35µM* | -3% | -2% | u | i
CCOC(=O)[C@]12CCCC=C1N(Cc1ccc3c(c1)OCO3)C(=O)[C@H](CC(=O)N1CCCC1)C2 | x | x | x | x | i | i
COc1ccc(OC)c(/C=C/c2ccnc3ccccc23)c1 | x | x | 5.2µM* | 12µM* | 5.2µM* | u
Clc1ccc2nnc(Cl)n2n1 | -4% | -4% | -22% | -1% | i | i
O=S(=O)(Nc1nc2ccccc2[nH]1)c1ccc(Cl)cc1 | 3% | -40% | 0% | -7% | u | i
O=C(Nc1ccc2c(c1)OCCO2)N1CCN(c2ccc(F)cc2)CC1 | -7%[0.365 µM] | -2% | 10% | 2% | 21µM* | u
CCCC/C=C/[C@@H](c1ccccc1)C1COC(=O)CC1O (some centres undefined) | -19% | -6% | x | x | x | x
CCN(CC)C(=O)Cn1cc(SCC(=O)NC2CCCCC2)c2ccccc21 | x | x | x | x | u | i
CC[C@@H](C(=O)[C@@H](C)[C@@H](O)[C@H](C)CCc1ccc(C)c(O)c1C(=O)O)[C@H]1O[C@](CC)([C@H]2CC[C@](O)(CC)[C@H](C)O2)C[C@@H]1C | 6.3µM* | u | u | u | u | u
O=C1C=C[C@@H](O)[C@H]2[C@@H]3C(=O)N(C4CCCCC4)C(=O)[C@@H]3CC[C@H]12 | 3%[10 µM] | -37%[10 µM] | x | x | x | x
COC(=O)N/N=C/c1cc(C)n(-c2ccccc2)c1C | -3% | 16% | 1% | -75% | i | i
O=C(CC1SC(=NCCc2ccccc2)N(/N=C/c2cccs2)C1=O)Nc1ccc(Cl)cc1 (centres undefined) | 0.79µM* | 0.5µM* | u | 5% | i | i
COC(=O)c1ccc(-c2nc3ccccc3[nH]2)cc1 | u | -33% | -3% | x | 18µM* | u
CC(C)(C)N1C(=O)c2ccccc2NC(=O)C1C(=O)NCc1ccco1 (centres undefined) | x | x | x | x | i | i
COC(=O)[C@@]12C[C@@H](CC(=O)N3CCN(C(=O)c4ccco4)CC3)C(=O)N(Cc3cccc4ccccc34)C1=CCC(C)(C)C2 | x | x | x | x | 23µM* | u
Cc1ccc(-n2nc(C(=O)Nc3ccc(Br)cc3C)c(=O)n(C)c2=O)cc1 | x | x | x | x | u | i
Cn1c(=O)c(=O)n(C)c2cc([N+](=O)[O-])c([N+](=O)[O-])cc21 | u | 7.9µM* | u | 8% | i | i
COc1cc(NCCC(=O)c2cccs2)c(OC)cc1Cl | -21% | -18% | 21µM* | u | i | i
COc1ccccc1Nc1nc(N)nc(CSC(=S)N2CCN(c3ccccc3)CC2)n1 | 6% | -45% | -23%[9.22 µM] | -17% | u | i
CC(C)=CCC/C(C)=C/CO/N=C1/C[C@@H](O)[C@@H](O)[C@@H]2[C@@H]3C(=O)N(Cc4ccccc4)C(=O)[C@H]3CC[C@H]12 | -4%[10 µM] | -2%[10 µM] | x | x | x | x
CC1CCC2C(=O)N3C(CCC(C)[C@@H]3c3cccc(N4CCOCC4)c3)C(=O)N2C1c1cccc(Br)c1 (some centres undefined) | -5%[10 µM] | -2%[10 µM] | x | x | x | x
COC(=O)c1ccc(OCC2c3cc(OC)c(OC)cc3CCN2C(C)=O)cc1 (centres undefined) | -6% | 9% | 4% | 4% | u | i
CCCCN(C)C(=O)Cn1cnc2sc(C)c(S(=O)(=O)N3CCC(C)CC3)c2c1=O | x | x | x | x | i | i
COc1ccccc1C1=NOC(COc2ccc3c(C)cc(=O)oc3c2)C1 (centres undefined) | 3% | 28% | 1.6µM* | 8.2µM* | 18µM* | 1.2µM*
CCOc1ccc(S(=O)(=O)n2cc(-c3ccc(F)cc3)c(N)n2)cc1 | 4% | 13% | 2% | -7% | 16µM* | i
CN(CC(=O)Nc1ccc(F)cc1)C(=O)c1ccc2ccccc2n1 | x | x | 0% | 5.2µM* | i | i
Cc1nn(CCc2nn[nH]n2)c2nc(-c3ccc(C4CCCCC4)cc3)cc(C(F)(F)F)c12 | 2% | 8% | 12µM* | -3% | i | i
O=C(Nc1ncc(Cc2ccccc2)s1)C1CCN(C(=O)c2ccco2)CC1 | x | x | x | x | i | i
